Test results published in PubChem BioAssay (NCI).
This is part of a sample that, as a whole, favours compounds with a hit. Of some 83,000 tested, about 20% had one in any assay.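 Step 1: grow cells in 96-well plates. Step 2: add test compound at a single concentration. Step 3: incubate 48 h. Step 4: record percent growth.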 Activity calls are given as the source filed them. The calls were made as follows: active = growth percent below 10; inactive = the rest.

Assays:
Assay in all cases: NCI-60 one-dose screen, 48 h (100 = growth as untreated, 0 = no growth, -100 = all killed)
Conditions in all cases: 10 µM unless noted
NCI-H23 lung = test system: NCI-H23 lung
NCI-H226 lung = test system: NCI-H226 lung
NCI-H322M lung = test system: NCI-H322M lung
HOP-62 NSCLC = test system: HOP-62 NSCLC
NCI-H460 lung = test system: NCI-H460 lung
HOP-92 NSCLC = test system: HOP-92 NSCLC
NCI-H522 lung = test system: NCI-H522 lung
A549/ATCC NSCLC = test system: A549/ATCC NSCLC
786-0 renal = test system: 786-0 renal
COLO 205 colon = test system: COLO 205 colon
DU-145 prostate = test system: DU-145 prostate
K-562 leukemia = test system: K-562 leukemia
MALME-3M melanoma = test system: MALME-3M melanoma
MDA-MB-231 breast = test system: MDA-MB-231 breast
RXF 393 renal = test system: RXF 393 renal
SF-268 CNS = test system: SF-268 CNS
SF-295 CNS = test system: SF-295 CNS
SF-539 CNS = test system: SF-539 CNS
UACC-257 melanoma = test system: UACC-257 melanoma
M14 melanoma = test system: M14 melanoma

Measured: growth

O=C(N/N=C/c1c(Cl)cccc1Cl)c1cccnc1Nc1cccc(C(F)(F)F)c1
inactive: NCI-H23 lung 44.3% | NCI-H226 lung 18.4% | NCI-H322M lung 35% | HOP-62 NSCLC 40.2% | NCI-H460 lung 15% | HOP-92 NSCLC 14.7% | A549/ATCC NSCLC 51% | 786-0 renal 42.6% | COLO 205 colon 15.1% | DU-145 prostate 49.3% | K-562 leukemia 73.9% | MALME-3M melanoma 54.3% | MDA-MB-231 breast 55.9% | RXF 393 renal 68.1% | SF-268 CNS 39.3% | SF-295 CNS 28.8% | SF-539 CNS 34.1% | UACC-257 melanoma 56% | M14 melanoma 37.3%
active: NCI-H522 lung 1.47%

COc1c(B(O)O)cccc1-c1cc(C)c2c(ccc3[nH]ncc32)n1
active: RXF 393 renal 7.05%
inactive: NCI-H23 lung 78.4% | NCI-H226 lung 89.7% | NCI-H322M lung 74.3% | HOP-62 NSCLC 46.3% | NCI-H460 lung 71% | HOP-92 NSCLC 41.8% | NCI-H522 lung 62.6% | A549/ATCC NSCLC 75.1% | 786-0 renal 40.9% | COLO 205 colon 93.3% | DU-145 prostate 80.8% | K-562 leukemia 99.4% | MALME-3M melanoma 179% | MDA-MB-231 breast 22.1% | SF-268 CNS 62.7% | SF-295 CNS 87.8% | SF-539 CNS 25.2% | UACC-257 melanoma 126% | M14 melanoma 131%

COC1=CC(c2ccc[nH]2)=N/C1=C\c1[nH]c(C)c(C(=O)OC(C)C)c1C
inactive: DU-145 prostate 10.5%
active: NCI-H23 lung -43.4% | NCI-H226 lung -27.4% | NCI-H322M lung -28.2% | HOP-62 NSCLC -21.4% | NCI-H460 lung 0.0375% | HOP-92 NSCLC -33% | NCI-H522 lung -58.2% | A549/ATCC NSCLC -21.2% | 786-0 renal -41.9% | COLO 205 colon -80.5% | K-562 leukemia 2.07% | MALME-3M melanoma -74.3% | MDA-MB-231 breast -67% | RXF 393 renal -17.7% | SF-268 CNS 6.34% | SF-295 CNS -76% | SF-539 CNS -58.6% | UACC-257 melanoma -37.7% | M14 melanoma -67.5%

NC(Cc1ccc(O)c([N+](=O)[O-])c1)C(=O)O (stereo not given)
inactive: NCI-H23 lung 98.5% | NCI-H226 lung 101% | NCI-H322M lung 107% | HOP-62 NSCLC 105% | NCI-H460 lung 113% | HOP-92 NSCLC 67.4% | NCI-H522 lung 94.7% | A549/ATCC NSCLC 100% | 786-0 renal 99.2% | COLO 205 colon 122% | DU-145 prostate 106% | K-562 leukemia 101% | MALME-3M melanoma 109% | MDA-MB-231 breast 113% | RXF 393 renal 108% | SF-268 CNS 99.8% | SF-295 CNS 117% | SF-539 CNS 100% | UACC-257 melanoma 99.8% | M14 melanoma 101%

O=C(/C=C/c1ccco1)Nc1ncc(Cc2cccc(C(F)(F)F)c2)s1
inactive: NCI-H23 lung 22.4% | NCI-H226 lung 33.2% | NCI-H322M lung 30.4% | HOP-92 NSCLC 64.3% | A549/ATCC NSCLC 11.6% | 786-0 renal 12.6% | DU-145 prostate 10.5% | MDA-MB-231 breast 25.5% | SF-268 CNS 33.2% | UACC-257 melanoma 25.4%
active: HOP-62 NSCLC 1.31% | NCI-H460 lung -0.329% | NCI-H522 lung -15% | COLO 205 colon -47.5% | K-562 leukemia 4.59% | MALME-3M melanoma 5.43% | RXF 393 renal -8.57% | SF-295 CNS -20.5% | SF-539 CNS -39.8% | M14 melanoma -10.2%

N#Cc1ccc2c(c1)C(=O)c1c-2n(CCCN)c(=O)c2cc([N+](=O)[O-])ccc12
active: NCI-H23 lung -57.6% | NCI-H226 lung -71.6% | NCI-H322M lung -81.5% | HOP-62 NSCLC -89.5% | NCI-H460 lung -100% | HOP-92 NSCLC -2.3% | NCI-H522 lung -72.2% | A549/ATCC NSCLC -100% | 786-0 renal -90% | COLO 205 colon -100% | DU-145 prostate -100% | K-562 leukemia -100% | MALME-3M melanoma -82.3% | MDA-MB-231 breast -100% | RXF 393 renal -87.9% | SF-268 CNS -92.1% | SF-295 CNS -73.9% | SF-539 CNS -98.2% | UACC-257 melanoma -100% | M14 melanoma -100%

O=C(Nc1ccc(OS(=O)(=O)c2ccc(F)cc2)cc1)C1CCCCCC1
inactive: NCI-H23 lung 83.6% | NCI-H226 lung 94.3% | NCI-H322M lung 106% | HOP-62 NSCLC 98.6% | NCI-H460 lung 95.5% | HOP-92 NSCLC 83.4% | NCI-H522 lung 81.2% | A549/ATCC NSCLC 92.5% | 786-0 renal 96.6% | COLO 205 colon 64.6% | DU-145 prostate 90.6% | K-562 leukemia 55.4% | MALME-3M melanoma 99.6% | MDA-MB-231 breast 82.7% | RXF 393 renal 105% | SF-268 CNS 88.2% | SF-295 CNS 98% | SF-539 CNS 89.7% | UACC-257 melanoma 93.9% | M14 melanoma 85.9%
